# Measurements published in ChEMBL document CHEMBL1961873, “Compounds: GSK PKIS; Assays: Nanosyn kinase panel” (2012).
# Where “and” joins values, the source holds several entries; their conditions need not be identical. Equal entries are not always repeated.
# Tests used:
# [1] = molecular target: Mitogen-activated protein kinase kinase kinase kinase 4 (Homo sapiens) (UniProt O95819); settings: at 1 µM;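 also: reported figure is an averaged inhibition value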
# [2] = molecular target: Dual specificity mitogen-activated protein kinase kinase 1 (Homo sapiens) (UniProt Q02750); settings: at 0.1 µM
# [3] = molecular target: Dual specificity mitogen-activated protein kinase kinase 1 (Homo sapiens) (UniProt Q02750); settings: at 1 µM
# [4] = molecular target: Misshapen-like kinase 1 (Homo sapiens) (UniProt Q8N4C8); settings: at 0.1 µM
# [5] = molecular target: Misshapen-like kinase 1 (Homo sapiens) (UniProt Q8N4C8); settings: at 1 µM
# [6] = molecular target: T1, Serine/threonine-protein kinase 4 (Homo sapiens) (UniProt Q13043); settings: at 0.1 µM
# T1 sequence (whole entry): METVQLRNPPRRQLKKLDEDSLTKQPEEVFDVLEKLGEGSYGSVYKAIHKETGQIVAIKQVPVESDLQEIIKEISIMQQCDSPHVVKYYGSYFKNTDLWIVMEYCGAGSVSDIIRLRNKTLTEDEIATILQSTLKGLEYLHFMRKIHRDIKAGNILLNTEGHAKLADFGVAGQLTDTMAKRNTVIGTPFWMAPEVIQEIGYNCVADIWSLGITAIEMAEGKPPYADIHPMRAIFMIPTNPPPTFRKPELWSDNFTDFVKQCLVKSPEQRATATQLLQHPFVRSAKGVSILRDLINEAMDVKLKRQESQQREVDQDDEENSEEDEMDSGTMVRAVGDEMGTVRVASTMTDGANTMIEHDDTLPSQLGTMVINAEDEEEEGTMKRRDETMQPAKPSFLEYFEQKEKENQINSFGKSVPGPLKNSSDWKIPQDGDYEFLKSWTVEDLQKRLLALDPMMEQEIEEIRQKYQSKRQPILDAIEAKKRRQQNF
# [7] = molecular target: T1, Serine/threonine-protein kinase 4 (Homo sapiens); settings: at 1 µM
# [8] = molecular target: T2, Serine/threonine-protein kinase 3 (Homo sapiens) (UniProt Q13188); settings: at 0.1 µM
# T2 sequence (whole entry): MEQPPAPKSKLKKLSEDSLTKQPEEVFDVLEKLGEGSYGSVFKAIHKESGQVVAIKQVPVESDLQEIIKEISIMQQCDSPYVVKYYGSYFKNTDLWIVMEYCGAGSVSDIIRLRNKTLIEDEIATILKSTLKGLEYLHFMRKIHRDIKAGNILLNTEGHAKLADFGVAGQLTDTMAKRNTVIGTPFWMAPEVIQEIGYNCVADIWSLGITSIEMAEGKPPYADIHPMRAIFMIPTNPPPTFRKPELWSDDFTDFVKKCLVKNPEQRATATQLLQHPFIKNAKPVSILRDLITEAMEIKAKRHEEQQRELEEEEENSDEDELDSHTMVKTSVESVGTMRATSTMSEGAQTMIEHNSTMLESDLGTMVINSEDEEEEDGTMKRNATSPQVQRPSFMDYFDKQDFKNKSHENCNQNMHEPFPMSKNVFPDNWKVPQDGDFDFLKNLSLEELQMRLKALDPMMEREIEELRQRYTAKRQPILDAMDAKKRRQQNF
# [9] = molecular target: T2, Serine/threonine-protein kinase 3 (Homo sapiens); settings: at 1 µM
# [10] = molecular target: Serine/threonine-protein kinase 26 (Homo sapiens) (UniProt Q9P289); settings: at 0.1 µM
# [11] = molecular target: Serine/threonine-protein kinase 26 (Homo sapiens) (UniProt Q9P289); settings: at 1 µM
# [12] = molecular target: Serine/threonine-protein kinase PAK 1 (Homo sapiens) (UniProt Q13153); settings: at 0.1 µM
# [13] = molecular target: Serine/threonine-protein kinase PAK 1 (Homo sapiens) (UniProt Q13153); settings: at 1 µM
# [14] = molecular target: Serine/threonine-protein kinase PAK 2 (Homo sapiens) (UniProt Q13177); settings: at 0.1 µM
# [15] = molecular target: Serine/threonine-protein kinase PAK 2 (Homo sapiens) (UniProt Q13177); settings: at 1 µM
# [16] = molecular target: Serine/threonine-protein kinase PAK 3 (Homo sapiens) (UniProt O75914); settings: at 0.1 µM
# [17] = molecular target: Serine/threonine-protein kinase PAK 3 (Homo sapiens) (UniProt O75914); settings: at 1 µM
# [18] = molecular target: Serine/threonine-protein kinase PAK 5 (Homo sapiens) (UniProt Q9P286); settings: at 0.1 µM
# [19] = molecular target: Serine/threonine-protein kinase PAK 5 (Homo sapiens) (UniProt Q9P286); settings: at 1 µM
# [20] = molecular target: Serine/threonine-protein kinase PAK 6 (Homo sapiens) (UniProt Q9NQU5); settings: at 0.1 µM;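 also: mean PAK6 inhibition reported from the GSK PKIS screen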
# Sequence of Serine/threonine-protein kinase PAK 6 (Homo sapiens) (Q9NQU5 whole entry, looked up): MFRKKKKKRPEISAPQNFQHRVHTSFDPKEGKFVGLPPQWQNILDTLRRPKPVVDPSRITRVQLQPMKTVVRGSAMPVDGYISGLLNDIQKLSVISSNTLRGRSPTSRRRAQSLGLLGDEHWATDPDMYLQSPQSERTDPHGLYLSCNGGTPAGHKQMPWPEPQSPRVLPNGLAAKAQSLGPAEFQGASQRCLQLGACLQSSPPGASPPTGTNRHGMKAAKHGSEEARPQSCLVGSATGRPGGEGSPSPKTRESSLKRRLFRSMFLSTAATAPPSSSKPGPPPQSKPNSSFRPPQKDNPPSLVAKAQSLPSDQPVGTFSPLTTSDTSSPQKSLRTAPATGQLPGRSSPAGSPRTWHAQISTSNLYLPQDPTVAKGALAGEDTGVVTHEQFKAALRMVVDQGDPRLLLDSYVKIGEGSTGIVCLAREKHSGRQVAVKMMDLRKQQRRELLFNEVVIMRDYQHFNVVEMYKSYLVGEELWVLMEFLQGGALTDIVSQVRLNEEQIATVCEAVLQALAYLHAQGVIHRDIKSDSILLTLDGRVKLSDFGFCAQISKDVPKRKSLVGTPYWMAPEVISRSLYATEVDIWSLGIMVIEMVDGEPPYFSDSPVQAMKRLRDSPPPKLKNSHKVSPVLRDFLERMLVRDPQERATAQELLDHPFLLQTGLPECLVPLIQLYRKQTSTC
# Sequence of Serine/threonine-protein kinase 26 (Homo sapiens) (Q9P289 2-416 limits assumed): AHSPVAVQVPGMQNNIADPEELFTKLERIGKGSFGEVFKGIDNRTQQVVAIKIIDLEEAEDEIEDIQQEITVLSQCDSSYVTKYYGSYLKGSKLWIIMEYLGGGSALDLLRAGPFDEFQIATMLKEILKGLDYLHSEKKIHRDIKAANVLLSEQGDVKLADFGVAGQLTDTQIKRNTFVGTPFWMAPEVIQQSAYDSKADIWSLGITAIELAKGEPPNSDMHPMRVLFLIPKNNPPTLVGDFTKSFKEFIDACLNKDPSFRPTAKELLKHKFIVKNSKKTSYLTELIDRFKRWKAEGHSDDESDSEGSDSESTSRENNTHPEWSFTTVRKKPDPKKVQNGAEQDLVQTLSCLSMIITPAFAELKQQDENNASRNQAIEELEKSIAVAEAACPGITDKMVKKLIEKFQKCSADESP
# Sequence of Serine/threonine-protein kinase PAK 2 (Homo sapiens) (Q13177 whole entry): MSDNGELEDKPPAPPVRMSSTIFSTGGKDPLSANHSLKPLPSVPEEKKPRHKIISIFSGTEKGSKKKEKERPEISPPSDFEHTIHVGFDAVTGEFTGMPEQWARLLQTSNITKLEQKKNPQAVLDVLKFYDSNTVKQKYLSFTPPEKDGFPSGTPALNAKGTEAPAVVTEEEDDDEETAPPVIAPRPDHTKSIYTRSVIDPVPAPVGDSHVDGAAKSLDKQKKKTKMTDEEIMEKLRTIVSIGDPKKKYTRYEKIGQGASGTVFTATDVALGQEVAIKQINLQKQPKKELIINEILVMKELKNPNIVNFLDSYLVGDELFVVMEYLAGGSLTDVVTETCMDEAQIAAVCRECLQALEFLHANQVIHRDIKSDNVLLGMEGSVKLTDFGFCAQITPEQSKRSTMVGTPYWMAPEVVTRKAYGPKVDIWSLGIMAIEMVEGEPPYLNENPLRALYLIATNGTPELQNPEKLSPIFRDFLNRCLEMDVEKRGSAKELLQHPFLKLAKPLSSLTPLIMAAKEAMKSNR
# Sequence of Serine/threonine-protein kinase PAK 1 (Homo sapiens) (Q13153 whole entry): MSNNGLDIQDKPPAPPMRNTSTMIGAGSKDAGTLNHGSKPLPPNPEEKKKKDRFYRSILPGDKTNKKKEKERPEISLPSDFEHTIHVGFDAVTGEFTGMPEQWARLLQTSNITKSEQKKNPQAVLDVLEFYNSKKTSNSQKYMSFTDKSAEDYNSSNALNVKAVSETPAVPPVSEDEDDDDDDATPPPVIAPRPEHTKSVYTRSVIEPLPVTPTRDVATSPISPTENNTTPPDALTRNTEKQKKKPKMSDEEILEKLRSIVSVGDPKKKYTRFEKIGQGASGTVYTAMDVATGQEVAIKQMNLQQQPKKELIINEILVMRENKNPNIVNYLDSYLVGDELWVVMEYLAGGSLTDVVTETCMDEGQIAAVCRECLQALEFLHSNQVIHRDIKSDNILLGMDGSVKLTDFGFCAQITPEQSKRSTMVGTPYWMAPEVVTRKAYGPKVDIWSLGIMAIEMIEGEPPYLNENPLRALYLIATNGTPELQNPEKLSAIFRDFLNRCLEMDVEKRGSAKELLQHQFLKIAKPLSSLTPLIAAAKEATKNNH
# Sequence of Serine/threonine-protein kinase PAK 3 (Homo sapiens) (O75914 whole entry, looked up): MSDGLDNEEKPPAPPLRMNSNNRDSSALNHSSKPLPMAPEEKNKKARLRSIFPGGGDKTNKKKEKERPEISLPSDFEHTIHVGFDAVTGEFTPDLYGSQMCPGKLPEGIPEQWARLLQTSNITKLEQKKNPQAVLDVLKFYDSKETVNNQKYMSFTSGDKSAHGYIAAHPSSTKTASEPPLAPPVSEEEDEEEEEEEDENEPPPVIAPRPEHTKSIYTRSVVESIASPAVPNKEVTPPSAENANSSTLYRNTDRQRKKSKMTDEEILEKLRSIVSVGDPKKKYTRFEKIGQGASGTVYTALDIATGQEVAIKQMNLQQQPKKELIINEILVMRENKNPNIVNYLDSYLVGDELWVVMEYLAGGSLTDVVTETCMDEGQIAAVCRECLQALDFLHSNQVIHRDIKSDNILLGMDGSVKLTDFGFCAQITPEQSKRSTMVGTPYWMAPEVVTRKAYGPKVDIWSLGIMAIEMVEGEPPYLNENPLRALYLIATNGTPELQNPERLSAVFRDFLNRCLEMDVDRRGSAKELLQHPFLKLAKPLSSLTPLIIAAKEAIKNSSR
# Sequence of Dual specificity mitogen-activated protein kinase kinase 1 (Homo sapiens) (Q02750 whole entry): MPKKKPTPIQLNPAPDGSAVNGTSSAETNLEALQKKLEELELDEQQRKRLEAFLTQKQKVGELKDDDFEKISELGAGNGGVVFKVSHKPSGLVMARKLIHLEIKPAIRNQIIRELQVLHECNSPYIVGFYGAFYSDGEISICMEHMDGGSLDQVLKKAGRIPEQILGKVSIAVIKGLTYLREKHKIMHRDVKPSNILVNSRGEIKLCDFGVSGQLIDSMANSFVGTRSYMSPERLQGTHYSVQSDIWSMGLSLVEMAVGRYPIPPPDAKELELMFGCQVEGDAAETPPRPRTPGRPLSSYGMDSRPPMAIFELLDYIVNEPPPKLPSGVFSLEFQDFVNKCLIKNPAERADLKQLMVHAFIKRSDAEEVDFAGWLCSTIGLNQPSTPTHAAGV
# Sequence of Misshapen-like kinase 1 (Homo sapiens) (Q8N4C8 whole entry, looked up): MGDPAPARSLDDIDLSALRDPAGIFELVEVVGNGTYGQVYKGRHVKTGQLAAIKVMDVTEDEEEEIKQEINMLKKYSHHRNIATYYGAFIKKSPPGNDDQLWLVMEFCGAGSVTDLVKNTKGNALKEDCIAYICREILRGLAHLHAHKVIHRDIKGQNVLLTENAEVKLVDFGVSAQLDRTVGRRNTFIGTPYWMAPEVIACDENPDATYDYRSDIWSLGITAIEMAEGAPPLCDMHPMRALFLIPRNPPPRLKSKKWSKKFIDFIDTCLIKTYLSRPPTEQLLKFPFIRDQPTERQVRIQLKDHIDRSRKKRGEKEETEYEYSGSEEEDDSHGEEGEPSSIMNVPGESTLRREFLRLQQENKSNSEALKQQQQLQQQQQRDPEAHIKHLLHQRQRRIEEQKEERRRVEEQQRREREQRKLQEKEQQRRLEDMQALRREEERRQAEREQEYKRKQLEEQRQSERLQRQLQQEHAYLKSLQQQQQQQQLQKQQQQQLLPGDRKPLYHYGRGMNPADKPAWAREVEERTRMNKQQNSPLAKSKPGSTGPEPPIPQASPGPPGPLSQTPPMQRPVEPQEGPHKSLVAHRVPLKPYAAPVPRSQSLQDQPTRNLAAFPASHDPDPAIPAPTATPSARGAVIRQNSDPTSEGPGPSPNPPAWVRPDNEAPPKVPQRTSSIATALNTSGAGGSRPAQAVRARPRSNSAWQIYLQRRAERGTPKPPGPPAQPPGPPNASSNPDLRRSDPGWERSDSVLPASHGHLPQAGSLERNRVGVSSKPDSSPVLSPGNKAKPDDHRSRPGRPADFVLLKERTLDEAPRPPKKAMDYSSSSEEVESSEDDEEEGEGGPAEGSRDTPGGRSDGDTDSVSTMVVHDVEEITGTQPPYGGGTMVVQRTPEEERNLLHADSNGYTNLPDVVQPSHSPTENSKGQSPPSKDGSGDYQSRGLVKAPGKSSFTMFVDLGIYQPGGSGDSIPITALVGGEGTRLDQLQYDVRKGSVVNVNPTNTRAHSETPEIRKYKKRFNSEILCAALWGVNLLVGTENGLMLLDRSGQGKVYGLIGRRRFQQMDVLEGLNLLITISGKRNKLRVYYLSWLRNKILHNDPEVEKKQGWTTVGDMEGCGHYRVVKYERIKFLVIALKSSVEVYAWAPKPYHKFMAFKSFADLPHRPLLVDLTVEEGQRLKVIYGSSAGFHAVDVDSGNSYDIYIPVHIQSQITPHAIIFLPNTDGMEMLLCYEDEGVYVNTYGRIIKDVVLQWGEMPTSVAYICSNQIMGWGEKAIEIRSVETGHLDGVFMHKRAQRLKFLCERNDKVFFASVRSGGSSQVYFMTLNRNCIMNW
SMILES,inhibition [1],inhibition [2],inhibition [3],inhibition [4],inhibition [5],inhibition [6],inhibition [7],inhibition [8],inhibition [9],inhibition [10],inhibition [11],inhibition [12],inhibition [13],inhibition [14],inhibition [15],inhibition [16],inhibition [17],inhibition [18],inhibition [19],inhibition [20]
CN1CCN(Cc2ccc(-c3cc4ncnc(Nc5ccc(OCc6cccc(F)c6)c(Cl)c5)c4s3)o2)CC1,8.74% and 16.5%,3.63% and 7.76%,3.91% and 8.23%,4.62% and 8.19%,7.44% and 13.7%,2.15% and 5.51%,5.38% and 9.4%,1.94% and 6.66%,4.21% and 9.14%,-0.84% and -1.22%,-2.57% and -0.01%,6.52% and 11.3%,6.39% and 9.31%,0.62% and 1.36%,1.83% and 3.59%,3.14% and 6.57%,5.4% and 6.56%,2.6%,5.21%,-1.82%
c1ccc(-c2n[nH]cc2-c2ccnc(-c3ccc(OCCn4ccnc4)cc3)c2)nc1,81.8%,5.95%,2.45%,31.9%,79%,-0.86%,6.24%,-0.71%,3.49%,-1.3%,3.16%,1.76%,3.78%,-0.68%,0.37%,-0.22%,-2.41%,-0.74%,4.05%,-3.76%
CCS(=O)(=O)c1ccc(OC)c(Nc2ncc(-c3cccc(C(C)=O)c3)o2)c1,10.2%,3.55%,2.6%,3.09%,8.97%,7.14%,13.3%,7.18%,12.6%,-0.19%,1.58%,8.45%,1.48%,2.47%,1.36%,-0.54%,3.98%,7.26%,8.72%,7.53%
NC(=O)c1ccc2c(-c3ccnc(NCCCO)n3)c(-c3ccc(F)cc3)nn2c1,51.7%,6.94%,13.2%,10.1%,35.5%,4.48%,5.36%,4.28%,4.67%,-2.37%,-2.28%,7.12%,6.41%,2.25%,2.24%,4.61%,4.88%,0.64%,-4.27%,5.26%
O=C1Nc2ccccc2/C1=C1\CCc2cc(O)ccc21,66.8%,7.68%,9.97%,17.6%,58.9%,20.8%,58.5%,15.1%,52.4%,-4.52%,-7.51%,7.55%,7.72%,2.86%,3.05%,5.7%,6.44%,0.23%,1.47%,-1.41%
CNC(=O)c1ncccc1Nc1nc(Nc2cc3c(cc2OC)CCCN3C(=O)CN(C)C)nc2[nH]ccc12,6.26%,3.03%,3.53%,5.92%,7.79%,8.58%,12.8%,8.59%,7.84%,-2.11%,-5.28%,7.85%,7.25%,0.92%,1.69%,4.29%,5.27%,5.25%,-0.15%,11.4%
Cc1c2ccc(N(C)c3ccnc(Nc4cccc(S(N)(=O)=O)c4)n3)cc2nn1C,55.2%,6.31%,10.7%,12.8%,55.3%,6.6%,8.01%,5.78%,7.64%,-1.28%,-1.81%,7.49%,5.47%,3.47%,3.15%,4.74%,7.28%,1.63%,-1.02%,2.18%
COc1ccc2ncn(-c3cc(O[C@H](C)c4ccccc4C(F)(F)F)c(C(N)=O)s3)c2c1,3.61%,0.25%,-0.57%,1.05%,4.03%,1.43%,22.5%,0.2%,18.8%,0.64%,13.1%,-0.34%,2.49%,-1.58%,-0.3%,-2.52%,0.02%,-6.5%,-1.3%,-7.06%
Cc1nnc(-c2cccc(-c3ccc(C(=O)NCC4CC4)cc3)c2)o1,14.1%,8.77%,4.7%,7.95%,14.7%,8.49%,9.93%,10.6%,10.4%,-0.42%,0.39%,9.41%,10.5%,2.54%,3.86%,7.07%,5.35%,4.12%,2.3%,4.58%
CC1=C(C(=O)Nc2ccc3[nH]ncc3c2)C(c2ccc(F)cc2)N=C(c2ccc(C(F)(F)F)nc2)N1 (stereo not given),2.92%,-0.07%,3.43%,4.22%,2.06%,2.29%,2.27%,2.18%,0.56%,-0.24%,-0.15%,2.26%,3.97%,0.86%,0.19%,1.4%,0.67%,5.14%,-1.73%,8.32%
COc1c(C(N)=O)cc(-c2ccc(Cl)cc2)cc1-c1ccc(S(N)(=O)=O)cc1,5.7%,3.99%,3.65%,6.03%,7.24%,2.89%,4.76%,5.08%,4.15%,-1.15%,1.45%,6.68%,12.1%,2.72%,2.55%,4.51%,7.97%,6.72%,3.56%,-7.76%
OCCCNc1nccc(-c2c(-c3ccc(F)cc3)nn3cc(C(F)(F)F)ccc23)n1,21.4%,1.92%,7.22%,5.07%,13.3%,3.31%,5.88%,4.28%,2.96%,0.48%,-0.53%,6.37%,5.57%,2.56%,2.03%,2.17%,3.68%,-4.85%,-5.58%,8.72%
CN(c1ccc(NC(=O)NCCN2CCOCC2)cc1)c1ccnc(Nc2ccc(CS(C)(=O)=O)cc2)n1,14.7%,5.04%,7.12%,3.82%,7.42%,7.84%,18.8%,6.91%,13.6%,-1.2%,0.96%,4.31%,4.43%,2.52%,1.58%,4.14%,3.94%,12.2%,13.5%,3.99%
